Results on 14 compounds are retold here after PubChem BioAssay (NCATS).

Each structure is given as a SMILES string. Values without a mark were called inactive. Inconclusive results are not listed. Activity calls are given as the source filed them. Unless noted, calls come from the whole dose curve; as a rule, active = well fitted inhibition curve with a large enough effect; inconclusive = small, poorly fitted or top-dose-only effect; inactive = flat fitted curve, though single readings scatter.

The nature of experiment [1]: Drug repurposing screens with cells derived from glioblastoma tumor samples (AID 1345199). For activity, negative = cell killing: % is set by controls: 0 for no effect and ±100 for the full control effect. Note: nearly all actives have a fitted effect of over 40% in size. Note: potency is the fitted concentration of half-maximal effect. The conditions noted are these: GBM patient neurospheres viability, ATP luminescence, 48 h. The method, boiled down:
(§1)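 Four patient lines of CD133+ GBM neurospheres were screened at several concentrations; hits were retested in those lines plus three slower-growing GBM lines, using 48-hour treatment and ATP-based viability.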

The next experiment deals with astro (control astrocytes). The experiment is described as above. Conditions: viability, ATP luminescence, 48 h; series mostly up to 45.9 µM. A digest of the protocol:
as §1

Experiment [2] concerns the target Nuclear receptor subfamily 1 group I member 2 (Rattus norvegicus) (UniProt Q9R1A7). Briefly: qHTS assay for small molecule activators of the rat pregnane X receptor (rPXR) signaling pathway (AID 651751; call rule not given here; note: 0% is about no effect). The conditions noted are these: rPXR reporter cells, luciferase (One-Glo), 24 h. In general terms: Quantitative high-throughput screening tests each substance at several concentrations.

A short description of experiment [3]: qHTS assay for small molecule activators of the human pregnane X receptor (PXR) signaling pathway (AID 720659; call rule not given here; note: 0% is about no effect). Conditions: DPX-2 HepG2 CYP3A4-luciferase, 24 h; series mostly up to 92.3 µM.
The mark [4] stands for this setting: at 45.9 µM (top of the series), tumour line B.
The mark [5] stands for this setting: at 45.9 µM (top of the series), tumour line D.
Setting [6] is: at 46 µM (top of the series), tumour line A.
Setting [7] is: at 46.1 µM (top of the series), tumour line C.
The mark [8] stands for this setting: at 21.2 µM (top of the series), tumour line D.

Chain of Nuclear receptor subfamily 1 group I member 2 (Rattus norvegicus) (Q9R1A7 whole entry, looked up): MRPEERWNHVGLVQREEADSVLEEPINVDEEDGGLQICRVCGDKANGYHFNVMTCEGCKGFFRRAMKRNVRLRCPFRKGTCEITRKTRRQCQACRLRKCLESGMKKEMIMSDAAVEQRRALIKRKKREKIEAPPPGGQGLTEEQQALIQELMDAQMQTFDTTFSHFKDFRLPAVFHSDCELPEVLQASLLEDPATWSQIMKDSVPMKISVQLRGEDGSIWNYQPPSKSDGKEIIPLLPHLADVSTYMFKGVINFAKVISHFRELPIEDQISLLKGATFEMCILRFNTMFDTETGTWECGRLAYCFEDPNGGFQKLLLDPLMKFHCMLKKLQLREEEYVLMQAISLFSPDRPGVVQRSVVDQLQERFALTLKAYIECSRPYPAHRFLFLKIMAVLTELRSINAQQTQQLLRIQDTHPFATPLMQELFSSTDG

With `[O]=[Cd]`, the activity, negative = cell killing in experiment [1] (setting [4]) is -6.73%; in experiment [1] (setting [5]), 0.985%; in experiment [1] (setting [6]) it was -15%; in experiment [1] (setting [7]), -5.34%. Further, the Potency result in the experiment with astro is “inactive”. Further, in experiment [2], the max response is 0.17%. The outcome in experiment [3] was inactive.

For the compound `CCOP(=O)(OCC)O/C(=C/Cl)c1ccc(Cl)cc1Cl`, the activity, negative = cell killing in experiment [1] (setting [4]) was -17.8%; in experiment [1] (setting [5]) it was -23.4%. In experiment [1] (tumour line A), the Potency is 12.6 µM (active). Also, the Potency result in the experiment with astro is “inactive”.

In the case of `CN(C)CCCCCCN(C)C` (tested in a mixture with another compound), the results for the activity, negative = cell killing in experiment [1] (setting [4]), in experiment [1] (setting [5]) and in experiment [1] (setting [7]) were -12.5%, -12.1% and -16.2%, respectively. The Potency entry with astro is “inactive”.

In the case of `C[C@@H]1[C@@H]2Cc3ccc(O)cc3[C@@]1(C)CCN2CC1CC1`, the results for the activity, negative = cell killing in experiment [1] (setting [4]), in experiment [1] (setting [5]) and in experiment [1] (setting [7]) were -1.24%, -18.9% and 6.7%, respectively. The Potency result with astro was “inactive”.

As for `CCN1C[C@]2(COC)[C@H](O)C[C@H](OC)[C@@]34[C@@H]5C[C@@]6(O)[C@H](OC(=O)c7ccccc7)[C@@H]5[C@@](OC(C)=O)([C@@H]([C@H](OC)[C@H]23)[C@@H]14)[C@@H](O)[C@@H]6OC`, the activity, negative = cell killing in experiment [1] (setting [4]) was -6.48%; in experiment [1] (setting [5]), -4.25%; in experiment [1] (setting [7]) it was 8.16%. Further, the Potency result in the experiment on astro is “inactive”.

On to `CCNC1(c2cccs2)CCCCC1=O` (configuration not stated), for which the activity, negative = cell killing in experiment [1] (setting [8]) is -6.43%.

On to `C[C@]12CCC(=O)C=C1C=C[C@@H]1[C@@H]2CC[C@@]2(C)[C@H]1CC[C@@]2(O)CCC(=O)O`, for which the activity, negative = cell killing in experiment [1] (setting [8]) was -8.65%.

On to `CC[N+](C)(CC)CCOC(=O)C(O)(c1ccccc1)c1ccccc1`, for which the activity, negative = cell killing in experiment [1] (setting [6]) is -29.2%.

`O=[N+]([O-])c1ccc(F)c([N+](=O)[O-])c1`: the Potency in experiment [1] (tumour line C) is 14.6 µM (active).

As for `C[C@H]1CCC[C@H](O)CCCCCc2cc(O)cc(O)c2C(=O)O1`, the Potency in experiment [1] (tumour line D) was 35.5 µM (active).

On to `O=[N+]([O-])c1cc(I)c(O)c(I)c1`, for which the Potency in experiment [1] (tumour line D) was 22.4 µM (active).

In the case of `O=[N+]([O-])C(Br)(CO)CO`, the Potency in experiment [1] (tumour line A) is 35.5 µM (active).

On to `C=CC[C@]1(O)CC[C@H]2[C@@H]3CCC4=CCCC[C@@H]4[C@H]3CC[C@@]21C`, for which, in experiment [1] (tumour line A), the Potency is 12.6 µM (active).

With `C[C@H]1CC[C@@H]2[C@@H](C)[C@H]3[C@H](C[C@H]4[C@@H]5CC=C6CC(O[C@@H]7O[C@H](CO)[C@H](O)[C@H](O[C@@H]8O[C@H](CO)[C@@H](O)[C@H](O)[C@H]8O)[C@H]7O[C@H]7O[C@@H](C)[C@H](O)[C@@H](O)[C@H]7O)CC[C@]6(C)[C@H]5CC[C@]34C)N2C1` (some centres not stated), the Potency in experiment [1] (tumour line B) was 22.4 µM (active).
